# Assay results as given in ChEMBL document CHEMBL1961873, “Compounds: GSK PKIS; Assays: Nanosyn kinase panel” (2012).
# Legend:
# [1] = target: Sphingosine kinase 1 (Homo sapiens) (UniProt Q9NYA1); details: at 1 µM;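 also: mean SPHK1 inhibition value reported from the GSK PKIS kinase panel screen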
# [2] = target: T1, Sphingosine kinase 2 (Homo sapiens) (UniProt Q9NRA0); details: at 0.1 µM
# T1 sequence (whole entry): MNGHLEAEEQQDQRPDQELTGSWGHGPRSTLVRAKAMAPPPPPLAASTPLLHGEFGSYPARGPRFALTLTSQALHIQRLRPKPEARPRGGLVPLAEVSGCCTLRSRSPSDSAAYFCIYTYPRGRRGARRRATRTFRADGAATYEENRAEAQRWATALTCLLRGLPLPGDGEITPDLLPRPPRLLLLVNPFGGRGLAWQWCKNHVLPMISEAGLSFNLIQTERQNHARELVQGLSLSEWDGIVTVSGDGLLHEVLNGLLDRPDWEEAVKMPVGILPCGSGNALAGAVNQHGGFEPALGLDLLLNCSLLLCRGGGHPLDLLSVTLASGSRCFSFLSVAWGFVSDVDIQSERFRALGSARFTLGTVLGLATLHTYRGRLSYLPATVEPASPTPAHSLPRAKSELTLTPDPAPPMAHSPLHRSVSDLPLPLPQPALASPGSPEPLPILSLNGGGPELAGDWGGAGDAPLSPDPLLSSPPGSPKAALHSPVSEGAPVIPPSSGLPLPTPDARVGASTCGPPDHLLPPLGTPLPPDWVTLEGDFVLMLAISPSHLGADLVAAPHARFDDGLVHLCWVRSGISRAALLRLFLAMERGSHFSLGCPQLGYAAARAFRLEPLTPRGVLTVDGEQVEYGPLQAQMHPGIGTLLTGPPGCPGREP
# [3] = target: T1, Sphingosine kinase 2 (Homo sapiens); details: at 1 µM
# [4] = target: Casein kinase II subunit alpha (Homo sapiens) (UniProt P68400); details: at 0.1 µM
# Sequence of Casein kinase II subunit alpha (Homo sapiens) (P68400 whole entry, looked up): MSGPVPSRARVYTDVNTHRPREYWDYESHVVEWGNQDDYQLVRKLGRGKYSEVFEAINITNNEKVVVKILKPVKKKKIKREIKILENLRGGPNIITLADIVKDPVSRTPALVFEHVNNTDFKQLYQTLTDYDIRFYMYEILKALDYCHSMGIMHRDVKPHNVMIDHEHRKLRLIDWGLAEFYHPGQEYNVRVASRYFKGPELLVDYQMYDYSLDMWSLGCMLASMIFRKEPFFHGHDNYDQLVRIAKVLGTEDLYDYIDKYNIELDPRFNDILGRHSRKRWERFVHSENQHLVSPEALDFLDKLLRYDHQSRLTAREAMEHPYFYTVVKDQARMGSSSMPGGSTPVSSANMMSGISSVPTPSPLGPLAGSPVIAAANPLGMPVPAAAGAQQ
# [5] = target: Casein kinase II subunit alpha (Homo sapiens) (UniProt P68400); details: at 1 µM
# [6] = target: T2, Inhibitor of nuclear factor kappa-B kinase subunit alpha (Homo sapiens) (UniProt O15111); details: at 0.1 µM
# T2 sequence (whole entry): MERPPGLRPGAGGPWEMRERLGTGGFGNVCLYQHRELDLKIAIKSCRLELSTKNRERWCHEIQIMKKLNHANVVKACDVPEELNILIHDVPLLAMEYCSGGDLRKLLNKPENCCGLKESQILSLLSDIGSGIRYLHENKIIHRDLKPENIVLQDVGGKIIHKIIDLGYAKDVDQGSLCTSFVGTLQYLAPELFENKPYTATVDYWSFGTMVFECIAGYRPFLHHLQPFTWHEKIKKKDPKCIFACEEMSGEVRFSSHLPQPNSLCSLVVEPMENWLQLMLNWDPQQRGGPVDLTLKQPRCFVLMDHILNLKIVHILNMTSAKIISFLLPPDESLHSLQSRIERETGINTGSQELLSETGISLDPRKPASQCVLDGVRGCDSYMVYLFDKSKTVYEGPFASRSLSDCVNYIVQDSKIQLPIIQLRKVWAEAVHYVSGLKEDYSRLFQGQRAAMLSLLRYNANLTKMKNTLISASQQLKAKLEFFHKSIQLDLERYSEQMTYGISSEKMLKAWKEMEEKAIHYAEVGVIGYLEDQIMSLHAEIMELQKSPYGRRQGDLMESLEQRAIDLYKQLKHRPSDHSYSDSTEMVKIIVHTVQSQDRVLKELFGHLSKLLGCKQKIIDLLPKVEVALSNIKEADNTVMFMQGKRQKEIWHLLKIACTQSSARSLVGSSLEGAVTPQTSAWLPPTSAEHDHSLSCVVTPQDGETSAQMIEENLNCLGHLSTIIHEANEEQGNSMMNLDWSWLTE
# [7] = target: T2, Inhibitor of nuclear factor kappa-B kinase subunit alpha (Homo sapiens); details: at 1 µM
# [8] = target: T3, Inhibitor of nuclear factor kappa-B kinase subunit beta (Homo sapiens) (UniProt O14920); details: at 0.1 µM
# T3 sequence (whole entry): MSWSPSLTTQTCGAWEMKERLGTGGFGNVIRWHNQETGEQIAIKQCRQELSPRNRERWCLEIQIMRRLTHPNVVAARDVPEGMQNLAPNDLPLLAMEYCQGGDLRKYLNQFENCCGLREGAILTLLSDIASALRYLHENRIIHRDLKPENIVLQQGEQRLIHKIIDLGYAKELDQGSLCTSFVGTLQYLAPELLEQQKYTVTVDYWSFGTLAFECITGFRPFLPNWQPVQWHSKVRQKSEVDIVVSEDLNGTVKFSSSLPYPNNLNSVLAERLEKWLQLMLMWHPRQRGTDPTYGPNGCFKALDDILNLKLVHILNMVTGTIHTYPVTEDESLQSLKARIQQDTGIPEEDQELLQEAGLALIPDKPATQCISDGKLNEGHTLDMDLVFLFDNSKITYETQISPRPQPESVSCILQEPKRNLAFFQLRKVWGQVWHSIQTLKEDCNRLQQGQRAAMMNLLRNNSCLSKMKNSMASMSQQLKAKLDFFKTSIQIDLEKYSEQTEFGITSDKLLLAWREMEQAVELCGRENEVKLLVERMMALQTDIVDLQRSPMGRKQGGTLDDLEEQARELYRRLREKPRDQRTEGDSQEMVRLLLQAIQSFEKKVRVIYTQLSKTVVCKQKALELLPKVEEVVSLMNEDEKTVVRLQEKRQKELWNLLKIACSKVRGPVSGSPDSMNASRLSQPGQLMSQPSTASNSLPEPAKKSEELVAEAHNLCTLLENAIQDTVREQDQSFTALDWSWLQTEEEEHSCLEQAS
# [9] = target: T3, Inhibitor of nuclear factor kappa-B kinase subunit beta (Homo sapiens); details: at 1 µM
# [10] = target: T4, Inhibitor of nuclear factor kappa-B kinase subunit epsilon (Homo sapiens) (UniProt Q14164); details: at 0.1 µM;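 also: mean inhibition of IKKε reported, from the GSK PKIS dataset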
# T4 sequence (whole entry): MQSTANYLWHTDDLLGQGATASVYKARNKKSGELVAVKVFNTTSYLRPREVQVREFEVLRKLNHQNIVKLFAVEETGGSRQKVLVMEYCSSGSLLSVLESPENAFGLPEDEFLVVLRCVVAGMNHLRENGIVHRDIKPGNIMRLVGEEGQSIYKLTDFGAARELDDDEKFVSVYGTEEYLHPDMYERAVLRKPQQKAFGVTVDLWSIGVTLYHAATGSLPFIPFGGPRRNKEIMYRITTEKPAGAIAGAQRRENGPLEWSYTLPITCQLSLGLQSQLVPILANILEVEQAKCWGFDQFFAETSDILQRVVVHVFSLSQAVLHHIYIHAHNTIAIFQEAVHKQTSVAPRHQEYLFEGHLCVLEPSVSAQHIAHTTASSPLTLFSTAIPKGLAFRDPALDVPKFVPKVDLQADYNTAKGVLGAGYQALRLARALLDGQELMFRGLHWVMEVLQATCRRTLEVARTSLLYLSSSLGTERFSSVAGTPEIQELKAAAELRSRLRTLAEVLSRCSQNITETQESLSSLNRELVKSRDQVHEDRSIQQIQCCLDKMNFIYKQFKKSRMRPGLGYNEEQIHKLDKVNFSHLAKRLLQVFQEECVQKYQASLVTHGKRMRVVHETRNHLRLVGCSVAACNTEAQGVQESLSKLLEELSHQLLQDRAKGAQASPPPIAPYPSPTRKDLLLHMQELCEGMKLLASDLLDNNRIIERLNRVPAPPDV
# Sequence of Sphingosine kinase 1 (Homo sapiens) (Q9NYA1 whole entry): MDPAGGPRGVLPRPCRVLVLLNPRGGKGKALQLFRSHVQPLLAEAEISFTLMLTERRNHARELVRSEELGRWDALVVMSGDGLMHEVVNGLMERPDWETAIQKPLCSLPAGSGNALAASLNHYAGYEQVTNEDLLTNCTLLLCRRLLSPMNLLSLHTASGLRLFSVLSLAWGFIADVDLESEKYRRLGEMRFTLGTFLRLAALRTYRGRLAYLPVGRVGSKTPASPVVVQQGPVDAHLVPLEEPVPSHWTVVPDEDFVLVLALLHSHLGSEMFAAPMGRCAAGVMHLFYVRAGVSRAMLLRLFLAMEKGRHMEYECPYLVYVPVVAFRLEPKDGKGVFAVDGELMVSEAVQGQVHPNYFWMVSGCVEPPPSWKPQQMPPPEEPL
SMILES,inhibition [1] [%],inhibition [2] [%],inhibition [3] [%],inhibition [4] [%],inhibition [5] [%],inhibition [6] [%],inhibition [7] [%],inhibition [8] [%],inhibition [9] [%],inhibition [10] [%]
CCCN(CCS(C)(=O)=O)Cc1ccc(-c2ccc3ncnc(Nc4ccc(OCc5cccc(F)c5)c(Cl)c4)c3c2)o1,0.07,0.75,0.76,4.77,9.35,3.79,2.86,0.53,0.26,2.17
CNC(=O)c1cccc(C#Cc2cncnc2Nc2ccc(OCc3cccc(F)c3)c(Cl)c2)c1,2.62,0.55,-7.19,2.99,10.1,-3.42,-9.45,0.53,-0.35,4.53
CCc1nn2ncccc2c1-c1ccnc(NC2CC2)n1,0.9,0,0.3,1.46,4.59,3.61,6.96,4.78,3.76,4.47
Clc1ccc(-c2nn3ncccc3c2-c2ccnc(Nc3ccccc3)n2)cc1,-1.12,-0.19,0.98,1.72,1.08,-0.83,0.14,-3.05,-3.62,1.23
CCn1cc(-c2ccnc3[nH]ccc23)c(-c2cccc(NC(=O)Nc3ccc(OCc4ccccc4)cc3)c2)n1,-4.04,-0.83,-0.59,9.36,-1.27,1.99,-6.8,4.3,5.23,-4.18
CN(C)CCOc1ccc(-c2nc(-c3ccncc3)c(-c3ccc4c(c3)CC/C4=N\O)[nH]2)cc1,-0.62,-0.49,-0.4,3.04,7.33,6.61,7.1,0.93,0.86,9.22
COc1cccc(-n2ncc3c(N/N=C/c4ccc(F)cc4)ncnc32)c1,-1.38,-1.23,0.38,4.77,15.9,12.3,6.86,5.69,3.91,14.1
COc1cc(Nc2nccc(Nc3ccc4c(C)n[nH]c4c3)n2)cc(OC)c1OC,1.98,-1.28,0.88,0.37,0.29,2.2,-0.92,3.27,17,0.88
O=C(O[C@H]1CN[C@H](C#Cc2cc3ncnc(Nc4ccc(Cc5ccccc5)cc4)c3s2)C1)N1CCOCC1,-1.06,-1.12,-1.6,6.95,1.52,6.44,1.74,4,0.81,3.09
Fc1ccc(-c2nn3ccccc3c2-c2ccncc2)cc1,-4.19,0.23,-0.19,-0.45,0.13,2.86,-1.37,0.51,0.63,2.31
NS(=O)(=O)c1ccc(N/N=C2\C(=O)Nc3ccc4ncccc4c32)cc1,-1.18,0.16,7.47,5.01,32.2,9.67,20,4.79,26,8.67
CCCN1CCC(c2ccc(Nc3nc(Nc4cc(F)ccc4C(N)=O)c4cc[nH]c4n3)c(OC)c2)CC1,-2.44,0,0,32.4,70.3,2.7,18.7,0.13,7.11,6.68
COc1cc2ncn(-c3cc(OCc4ccccc4C(F)(F)F)c(C(=O)N(C)C)s3)c2cc1OC,-3.72,0.13,-2.18,-0.24,2.74,5.36,2.95,-0.51,0.42,0.86
CNC(=O)c1cc(-c2ccc(F)cc2)cc(-c2ccc(S(=O)(=O)N3CCCC3)cc2)c1N,-1.82,-0.5,-0.63,15.5,3.05,7.04,4.67,5.48,5.18,2.88
